# In PubChem BioAssay (NCI):
# This is part of a sample that, as a whole, favours compounds with a hit. Of some 83,000 tested, about 20% had one in any assay.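 The test compound was applied at a single concentration to cells in 96-well plates for 48 hours, and percent growth was recorded.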 Unmarked numbers belong to inactive results. Calls of active or inactive are those of the source. Rule for the calls: active = growth percent below 10; inactive = the rest.
# Test system: SF-268 CNS
# Test: NCI-60 one-dose screen, 48 h (100 = growth as untreated, 0 = no growth, -100 = all killed)
# Conditions: 10 µM unless noted
row,Structure (SMILES),growth
1,COc1cc(C2CC(C3C(=O)N(C)C(=O)N(C)C3=O)=NN2C=O)cc(OC)c1OC (stereo not given),102%
2,C=C1CCC2C3(C)COC(c4ccccc4)OC3CCC2(C)C1C/C=C1/C(=O)OCC1OC(C)=O (stereo not given),102%
3,Clc1ccc(C2=NN(c3ccc(Cl)cc3)C(c3cccc(Nc4ccnc5cc(Cl)ccc45)c3)C2)cc1 (stereo not given),84.3%
4,CC(=O)N1N=C(c2ccc(Nc3nc(NCCO)nc(NCCO)n3)cc2)CC1c1ccc(Cl)cc1 (stereo not given),100%
5,O=C(c1ccccc1)c1ccc(Oc2ccc([N+](=O)[O-])cc2[N+](=O)[O-])cc1,87.8%
6,O=C(C(=O)N1CCOCC1)c1cn(CCCn2cc(C(=O)C(=O)N3CCOCC3)c3ccccc32)c2ccccc12,105%
7,CC(C)CC1NC(=O)C(CCCN)NC(=O)C(C(C)C)NC(=O)C2CCCN2C(=O)C(Cc2ccccc2)NC(=O)C(CC(C)C)NC(=O)C(CCCN)NC(=O)C(C(C)C)NC(=O)C2CCCN2C(=O)C(Cc2ccccc2)NC1=O (stereo not given),-85.4% (active)
8,Cc1csc(C#Cc2cncc(O)c2)n1,131%
9,COc1cc(/C=C/C(=O)C(C(=O)/C=C/c2ccc(OC(=O)CCNC34CC5CC(CC(C5)C3)C4)c(OC)c2)C(=O)CCNC23CC4CC(CC(C4)C2)C3)ccc1OC(=O)CCNC12CC3CC(CC(C3)C1)C2 (stereo not given),28.2%
10,C/C=C(/C(=C/C)c1ccc(O)cc1)c1ccc(O)cc1,45.6%
11,COc1cc(/C=C/C(=O)CC(=O)/C=C/c2ccc(OC(=O)CCNC34CC5CC(CC(C5)C3)C4)c(OC)c2)ccc1OC(=O)CCNC12CC3CC(CC(C3)C1)C2,16.5%
12,Oc1c(Cl)cc(Cl)c(Cl)c1Cc1c(O)c(Cl)cc(Cl)c1Cl,17.5%
13,COc1cc(C2CC(c3ccc(C)cc3)=NN2C=O)ccc1OCCN(C)C (stereo not given),89.8%
14,NS(=O)(=O)c1cc(C2(O)NC(=O)c3ccccc32)ccc1Cl (stereo not given),109%
15,CCn1cnc(C[C@H](NC(=O)[C@H](CCCCNC(=O)Nc2cc(C(F)(F)F)cc(C(F)(F)F)c2)NC(=O)Nc2cc(C(F)(F)F)cc(C(F)(F)F)c2)C(=O)OC)c1,-53.5% [100 µM] (active)
16,CS(=O)(=O)N1CCN(Cc2cc3nc(-c4cccc5[nH]ncc45)nc(N4CCOCC4)c3s2)CC1 (tested in a mixture with another compound),31.4%
17,CN(C)c1ccc(-c2nc3ncc(Br)cc3o2)cc1,114%
18,COc1ccc(-c2cc(-c3nnc(SCC(=O)Nc4ccc(C(C)=O)cc4)n3-c3ccccc3)c3ccccc3n2)cc1OC,89.9%
19,Nc1nc(NC2CC2)c2ncn(C3C=CC(CO)C3)c2n1 (stereo not given),126%
20,C[C@]12CCC(=O)C=C1CC[C@H]1[C@@H]3C[C@@H](O)[C@](O)(C(=O)CO)[C@@]3(C)C[C@H](O)[C@@]12F,85.5%

row,Structure (SMILES),growth
1,NS(=O)(=O)c1cc2c(cc1Cl)NC=NS2(=O)=O,109%
2,COc1cnc2c(c1)C(=O)c1c-2n(CCCn2ccnc2)c(=O)c2cc(F)ccc12,3.73% (active)
3,NC(=O)c1cc(Br)cc(Br)c1NS(=O)(=O)c1ccccc1,108%
4,CN(C)c1ccc(-n2nc3ccccc3n2)cc1,127%
5,CC1CN(C2CCCCC2)C(=O)NC1=O (stereo not given),105%
6,O=C1C=CC(=O)N1c1ccccc1N1C(=O)C=CC1=O,97.7%
7,Cc1n(Cc2ccc3ccccc3c2)c2ccccc2[n+]1Cc1ccc2ccccc2c1,-67.6% (active)
8,C[C@H]1O[C@@H](O[C@H]2[C@@H](O)C[C@H](O[C@H]3[C@@H](O)C[C@H](O[C@H]4CC[C@]5(C)C6C[C@@H](O)[C@]7(C)[C@@H](C8=CC(=O)OC8)CC[C@]7(O)C6CC[C@@H]5C4)O[C@@H]3C)O[C@@H]2C)C[C@H](O)[C@@H]1O (stereo not given in full),-100% (active)
9,O=C(CNc1ccc2c(c1)C(=O)c1ccccc1C2=O)Nc1ccc2c(c1)C(=O)c1ccccc1C2=O,-94.6% (active)
10,Cc1sc2nc(N3CCCCC3)[nH]c(=O)c2c1C,98%
11,NC(=NCCCCCCN=C(N)/N=C(\N)Nc1ccc(Cl)cc1)/N=C(\N)Nc1ccc(Cl)cc1,20.8%
12,COc1cc(NC(=O)NCc2ccco2)ccc1-c1ccc(NC(=O)NCc2ccco2)cc1OC,56.8%
13,CSc1nc(Nc2ccc(S(=O)(=O)Nc3ccon3)cc2)c(C#N)c(-c2ccc(Cl)cc2)n1,105%
14,COP(=O)(OC)C(c1ccc(O)cc1)(c1ccc(O)cc1)c1ccc(O)cc1,106%
15,C=C1CCC2C(C)(COC(=O)CC)C(OC(=O)CC)CCC2(C)C1C/C=C1/C(=O)OCC1OC(=O)CC (stereo not given),39.4%
16,Cc1cnc2nc(-c3ccc(N(C)C)cc3)cn2c1,122%
17,Cc1ccc2nc3c(n2c1)C(=O)C(=O)c1ccccc1-3,-78.2% (active)
18,CC(C)=CCCC(C)c1ccc(C)c2c1OCN(CC1CCNCC1)C2 (stereo not given),93%
19,CCOc1cc(/C=C/C(=O)C(C(=O)/C=C/c2ccc(OC(=O)CNc3nc4ccccc4[nH]3)c(OCC)c2)C(=O)CNc2nc3ccccc3[nH]2)ccc1OC(=O)CNc1nc2ccccc2[nH]1,8.48% (active)
20,COc1ccc(C(=O)/C=C/c2cccc(Nc3ccnc4cc(Cl)ccc34)c2)cc1,39%
